Measurements reported in PubChem BioAssay AID1053 (University of Pittsburgh Molecular Library Screening Center, 2008).
Where “and” joins values, the source holds several entries; their conditions need not be identical. Identical values can stand only once. Calls of active or inactive are those of the source. The rule behind the calls is not given here.

Target: Serine/threonine-protein kinase PLK1 (Homo sapiens) (UniProt P53350)
Assay: Plk1 polo box domain binding inhibitors, SAR follow-up, biochemical, fluorescence polarization, purchased analogs (AID 1053)
Conditions: Plk1 PBD fluorescence polarization peptide binding; at 20 µM; active compounds read high

Sequence of Serine/threonine-protein kinase PLK1 (Homo sapiens) (P53350 whole entry, looked up, the tested form may be a part): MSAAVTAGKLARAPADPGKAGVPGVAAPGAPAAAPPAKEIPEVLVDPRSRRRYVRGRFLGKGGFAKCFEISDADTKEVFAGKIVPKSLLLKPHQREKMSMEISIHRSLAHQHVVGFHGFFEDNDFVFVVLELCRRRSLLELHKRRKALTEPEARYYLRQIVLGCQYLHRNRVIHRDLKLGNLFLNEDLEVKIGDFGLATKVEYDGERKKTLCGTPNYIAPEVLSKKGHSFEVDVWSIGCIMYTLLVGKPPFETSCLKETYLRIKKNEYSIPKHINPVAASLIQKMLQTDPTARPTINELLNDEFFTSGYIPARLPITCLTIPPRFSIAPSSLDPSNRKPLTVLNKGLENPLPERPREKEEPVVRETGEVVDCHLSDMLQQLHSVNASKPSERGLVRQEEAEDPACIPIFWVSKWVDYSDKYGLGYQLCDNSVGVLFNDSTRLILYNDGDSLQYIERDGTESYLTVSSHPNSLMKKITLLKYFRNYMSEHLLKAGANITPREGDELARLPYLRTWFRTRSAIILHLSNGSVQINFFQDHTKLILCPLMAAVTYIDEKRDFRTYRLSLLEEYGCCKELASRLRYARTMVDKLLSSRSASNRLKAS

inhibition, inactive:
COc1ccc(-c2nc3c(=O)n(C)c(=O)nc-3n(C)n2)cc1OC 1.9%
CCOC(=O)c1ccc(NC(=O)c2ccc3nc(N)sc3c2)cc1 -36.9%
CCCOC(=O)c1ccc(NC(=O)c2cc(-c3cccs3)nc3c(C)c(Cl)ccc23)cc1 36.6%
CCOC(=O)c1ccc(NC(=O)C2CC(=O)NC(=NC)S2)cc1 (configuration not stated) -37.5%
Cn1c(=O)[nH]c2nnc(-c3ccc(Cl)cc3)nc2c1=O 28.8%
COc1ccccc1N(/C=C1\Sc2ccccc2C1=O)C(C)=O -288% and -274%
CCOC(=O)c1ccc(NC(=O)C23CC4CC(CC(C4)C2)C3)cc1 -35.4%
CCOC(=O)c1ccc(NC(=O)C2CCC(C)CC2)cc1 (configuration not stated) -28.3%
CCOC(=O)c1ccc(NC(=O)C2COc3ccccc3O2)cc1 (configuration not stated) -40.6%
CC(=O)N(CN1C(=O)c2ccccc2C1=O)c1ccc(I)cc1 -50.3% and -70.1%
CC(=O)N(CN1C(=O)c2ccccc2C1=O)c1ccc2ccccc2c1 -49.2%
COc1ccccc1N(CN1C(=O)c2ccccc2C1=O)C(C)=O -46.9%
CN(C)c1ccc(-c2nnc3c(n2)c(=O)n(C)c(=O)n3C)cc1 -22%
COc1ccc(-c2nnc3[nH]c(=O)n(C)c(=O)c3n2)cc1 -45.9% and -39.6%
CC(=O)N(/C=C1\Sc2ccccc2C1=O)c1cc(C(F)(F)F)ccc1Cl -73.4% and -36.2%
CCCCCCC(=O)N(CN1C(=O)c2ccccc2C1=O)c1ccccc1OC -57.6%
COc1cc(C=C2C(=O)NC(=O)NC2=O)ccc1OCc1c(C)no[n+]1[O-] -67.5%
CCN(CC)CCOC(=O)c1ccc(NC(=O)c2cc(OC)c(OC)cc2OC)cc1 -46.3%
CCOC(=O)c1ccc(NC(=O)c2cc(C)cc(C)c2)cc1 -13.8%
CCCCCC(=O)N(CN1C(=O)c2ccccc2C1=O)c1cccc(C(=O)O)c1 -10.1%
CC(=O)N(/N=C1\Sc2ccccc2C1=O)c1ccc(C)cc1C 29.2%
Cc1ccc(-c2nnc3[nH]c(=O)n(C)c(=O)c3n2)cc1 -28.5% and -24.3%
Cc1ccc(N(CN2C(=O)c3ccc([N+](=O)[O-])cc3C2=O)C(=O)C(c2ccccc2)c2ccccc2)cc1 -39.6%
Cc1ccc(C(=O)CN2C=CC(=C(O)NCc3ccccc3)C=C2)cc1 -52.1%
COc1ccc(N(/N=C2\Sc3ccccc3C2=O)C(C)=O)cc1 30.5%
O=c1[nH]c(=O)c2nc(-c3ccc(Cl)cc3)cnc2[nH]1 -45.5%
COc1ccc(N(CN2C(=O)c3ccccc3C2=O)C(C)=O)cc1 -43.9% and -51.6%
CC(=O)N(/N=C1\Sc2ccccc2C1=O)c1cccc(Br)c1 20.2%
Cn1c(=O)[nH]c2nnc(-c3ccc4c(c3)OCO4)nc2c1=O -38.9% and 28%
Cn1c(=O)c2nc(-c3ccccc3)c(-c3ccccc3)nc2n(C)c1=O -30.5%
CC(=O)N(CN1C(=O)c2ccccc2C1=O)c1ccc(Oc2ccccc2)cc1 -50%
CCOC(=O)c1ccc(N=Cc2c(O)n(C3CCCCC3)c(=O)n(C3CCCCC3)c2=O)cc1 13.1%
CCCOC(=O)c1ccc(NC(=O)c2ccc(C)c(I)c2)cc1 -23.6%
Cn1c(=O)c2nc(-c3ccccc3)c(=O)[nH]c2n(C)c1=O -31.3%
CCOC(=O)c1ccc(N=Cc2c(O)n(-c3ccc(OCC)cc3)c(=O)[nH]c2=O)cc1 -112%
O=C(COC(=O)c1ccc(NC(=O)c2ccc(Cl)cc2)cc1)c1ccccc1 41.3%
CCN(CC)CCOC(=O)c1ccc(N=Cc2c(O)n(-c3c(C)cc(C)cc3C)c(=O)[nH]c2=O)cc1 -134%
